Screening results: PubChem, several laboratories
NR2F2 inh: NR2F2 (human) inhibition, primary screen; inhibition, % at 8.6 µM; hit rate 0.7% among 370,000; HEK293T NGFI-A luciferase reporter, luminescence; AID 686940; P24468;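 active means inhibition above a per-plate cutoff, mean inhibition of test wells between control levels plus 3 SD, cut at about 38% in these data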;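 further: cells cotransfected with COUP-TFII expression vector driving the NGFI-A reporter; 0% = median of COUP-TF2 test wells and 100% = reporter-only cells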
Target sequence (P24468 whole entry, looked up): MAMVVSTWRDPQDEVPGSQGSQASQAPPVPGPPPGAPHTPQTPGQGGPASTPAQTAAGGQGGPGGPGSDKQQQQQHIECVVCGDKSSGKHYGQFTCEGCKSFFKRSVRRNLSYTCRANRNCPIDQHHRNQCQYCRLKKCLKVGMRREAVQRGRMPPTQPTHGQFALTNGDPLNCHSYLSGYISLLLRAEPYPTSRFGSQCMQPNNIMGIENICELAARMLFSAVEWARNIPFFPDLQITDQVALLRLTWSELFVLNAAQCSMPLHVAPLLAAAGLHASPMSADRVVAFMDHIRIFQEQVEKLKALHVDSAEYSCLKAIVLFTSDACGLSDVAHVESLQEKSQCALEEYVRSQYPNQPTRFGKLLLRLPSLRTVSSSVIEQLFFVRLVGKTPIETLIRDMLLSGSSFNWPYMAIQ
Gli-Sufu antag: Gli-Sufu pathway antagonism. Sufu-KO-LIGHT fibroblasts, Gli luciferase reporter luminescence. inhibition, % at 5 µM. hit rate 0.74% among 340,000;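 active means inhibition above about 55%, limit read from the data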;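 further: 0% = DMSO-treated cells and 100% = wells with medium but no cells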
Env fusion inh: HIV envelope-mediated fusion inhibition; inhibition, % at 12.3 µM; hit rate 1.1% among 360,000; HeLa-JRFL Env/CEM21 cell fusion, luciferase;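 active means mean replicate inhibition score of at least 50 and every replicate individually at or above 50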;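 further: 0% = plate neutral controls and 100% = maraviroc near 300 nM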
GalR3 antagonist: antagonists of human GalR3; O60755; HEK293 GalR3-CNG cAMP membrane potential fluorescence; galR3 body fused to GalR1 C-terminus; inhibition, % at 3 µM; hit rate 0.44% among 360,000; AID 651719;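 active means inhibition above the screen-wide average plus 3 SD, cut at about 13% in these data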;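 further: forskolin and galanin both at EC90 stimulate the cells; cAMP rise reported by CNG channel membrane potential dye signal; 0% = forskolin plus galanin with DMSO and 100% = forskolin alone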
Target sequence (O60755 1-299 limits assumed): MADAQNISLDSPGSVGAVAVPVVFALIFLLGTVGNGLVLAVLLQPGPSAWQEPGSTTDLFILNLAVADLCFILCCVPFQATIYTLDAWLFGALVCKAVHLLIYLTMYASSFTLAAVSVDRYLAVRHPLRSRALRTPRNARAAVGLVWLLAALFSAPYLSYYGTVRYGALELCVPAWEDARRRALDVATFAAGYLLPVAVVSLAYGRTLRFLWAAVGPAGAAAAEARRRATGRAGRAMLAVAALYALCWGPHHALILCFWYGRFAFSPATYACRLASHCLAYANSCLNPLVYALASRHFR
aDG glyco act: increases alpha dystroglycan glycosylation | AID 624168 | Pro5-aDG cells, alpha-DG glycosylation AlphaScreen (IIH6); 0% Pro5, 100% B10-LARGE cell signal | hit rate 0.22% among 360,000 | activation, % at 10 µM;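 active means activation of at least 8% versus controls, or a plate z-score of at least 8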;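 further: Pro5 are CHO cells carrying HIG-tagged alpha-DG that lacks glycosylation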
An asterisk follows results filed as active; / = not tested or not shown; ! = not active in a repeat; [ ] = remark or other dose. Rows were chosen to be rich in hits. Some 2.1% of all compounds tested hit in one or more screens of this group.

SMILES | NR2F2 inh | Gli-Sufu antag | Env fusion inh | GalR3 antagonist | aDG glyco act
C[C@@H]1CCCCO[C@@H](CN(C)Cc2ccncc2)[C@@H](C)CN([C@@H](C)CO)C(=O)c2cc(NS(=O)(=O)c3ccccc3)ccc2O1 | / | / | -12[16.7 µM] | / | /
COc1ccc(CN2C(=O)c3cccnc3C2Nc2ccc(OC)c(Cl)c2)cc1 (stereo not given) | -10 | -1 | / | -5 | 0
O=S(=O)(Nc1cc(Sc2cccc3cccnc23)c(O)c2ccccc12)c1ccc(F)cc1 | 17 | 96* | 35 | -5 | /
Cc1ccc(OCC(=O)Nc2ccccc2-c2ccccc2NC(=O)COc2ccc(C)cc2)cc1 | 1 | 5 | 91* | -3 | 0
O=C(Nc1ccc(Cl)c(Cl)c1)N[C@@H]1CC[C@@H](CCn2cc(C3CCCCC3)nn2)O[C@@H]1CO | 0 | / | 67*![16.7 µM] | -8 | 2
CC(=O)Nc1ccc(S(=O)(=O)Nc2cccc(-c3nc4cc(C)ccc4o3)c2)cc1 | 19 | 6 | 8 | -3 | 3.9*
COc1ccccc1NC(=S)Nc1cccc2cnccc12 | 14 | 15 | 58* | 0 | 0
COc1ccc(NC(=O)N(C)C[C@@H]2Oc3ccc(NC(=O)Nc4c(C)noc4C)cc3CC(=O)N([C@@H](C)CO)C[C@H]2C)cc1 | / | / | 12[16.7 µM] | / | /
Cc1cc(C)c(S(=O)(=O)/N=C2\C=C(Nc3ccc(C(=O)O)cc3)C(=O)c3ccccc32)c(C)c1 | 17 | -1 | 73* | -11 | 1
C[C@H](Cc1ccccc1)Nc1ncnc2c1ncn2[C@@H]1O[C@H](CO)[C@@H](O)[C@H]1O | -73 | -14 | 5 | / | 0
C[C@@H]1CN([C@H](C)CO)C(=O)Cc2cc(NS(=O)(=O)c3ccc(Cl)cc3)ccc2O[C@@H]1CN(C)Cc1ccc(Cl)c(Cl)c1 | / | / | 2[16.7 µM] | / | /
Cc1ccc(S(=O)(=O)N[C@H]2C=C[C@@H](CC(=O)N3CCC(Cc4ccccc4)CC3)O[C@H]2CO)cc1 | / | / | 56*[16.7 µM] | / | /
CCC(Sc1nc2ccsc2c(=O)n1-c1ccc(Cl)c(C)c1)C(=O)NCc1ccco1 (stereo not given) | 8 | 7 | 65* | -9 | 0
O=[N+]([O-])c1ccc2nc(SCc3cn4cc(Cl)ccc4n3)[nH]c2c1 | -14 | 3 | 112* | -11 | 0
Cc1noc(C)c1NC(=O)Nc1ccc2c(c1)C(=O)N([C@H](C)CO)C[C@@H](C)[C@H](CN(C)C(=O)Nc1c(C)noc1C)O2 | / | / | -10[16.7 µM] | / | /
CC(NCC(O)COCCC12CC3CC(CC(C3)C1)C2)c1ccccc1 (stereo not given) | -7 | 14 | 73* | -4 | -1
CO[C@H]1CN(C)C(=O)c2cc(NC(=O)c3ccc(F)cc3)ccc2OC[C@@H](C)N(C(=O)CN(C)C)C[C@@H]1C | / | / | 6[16.7 µM] | / | /
O=C(C[C@H]1C=C[C@H](NC(=O)Nc2ccccc2)[C@@H](CO)O1)NCc1ccccn1 | / | / | 27[16.7 µM] | / | /
O=C(Nc1ccc(Cl)cc1)Nc1cccc(C(=O)O)c1 | -40 | -87 | 71* | -1 | 0
C[C@H]1CCCCO[C@@H](CN(C)S(=O)(=O)c2ccc(F)cc2)[C@@H](C)CN([C@@H](C)CO)C(=O)c2cc(NS(=O)(=O)c3ccc(Cl)cc3)ccc2O1 | / | / | 34[16.7 µM] | / | /
COC(=O)[C@]12C[C@H](CC(=O)NCCc3ccccc3OC)C(=O)N(CCc3ccc(OC)c(OC)c3)C1=C[C@H](C(C)(C)C)O[C@@H]2C | 25 | / | / | / | /
C[C@@H]1CN([C@@H](C)CO)C(=O)c2c(c3ccccc3n2C)-c2ccccc2CO[C@H]1CN(C)C(=O)Nc1ccc(-c2ccccc2)cc1 | / | / | 23[16.7 µM] | / | /
COC(=O)C[C@H]1CC[C@@H]2[C@@H](COc3ccc(NC(=O)c4ccc(OC)cc4)cc3C(=O)N2C)O1 | / | / | 11[16.7 µM] | / | /
Cc1cccc(/C=N\Nc2cn[nH]c(=O)c2Cl)c1 | -65 | 4 | 73* | -2 | 0
CC(C)Cc1nnc(NC(=O)CCC(=O)N2CCN(Cc3ccc(F)cc3)CC2)s1 | 8 | 10 | 4 | -2 | 0
SMILES | NR2F2 inh | Gli-Sufu antag | Env fusion inh | GalR3 antagonist | aDG glyco act
CO[C@@H]1CN(C)C(=O)c2cc(NS(=O)(=O)c3ccccc3Cl)ccc2OC[C@@H](C)NC[C@@H]1C | / | / | 25[16.7 µM] | / | /
O=C(CCn1c(=O)[nH]c2ccccc2c1=O)N1CCN(c2cccc(C(F)(F)F)c2)CC1 | 6 | 2 | 19 | 0 | 0
COc1ccc(C(=O)CSC2=C(C#N)C3(CCCCC3)C(C#N)=C(N)N2)cc1 | -19 | 0 | 76* | -6 | 0
CSc1nc(N2CCN(c3ccccc3)CC2)cc(N2CCN(c3ccccc3)CC2)n1 | -5 | -8 | 15 | -7 | -1
COc1ccc2c(c1)C(SCC(=O)NCCc1ccc(Cl)cc1)CC(C)(C)O2 (stereo not given) | 2 | -16 | 63* | -2 | 0
C[C@@H]1CNC(=O)c2c(C(=O)N(C)Cc3ccccc3)ncn21 | 13 | / | 137* | -7 | /
Cc1cc(Oc2ccc(C#N)cc2)nc(NCc2ccccc2)n1 | 20 | 6 | 61* | -3 | 1
Cc1ccc(S(=O)(=O)Nc2ccc3c(c2)C(=O)N([C@@H](C)CO)C[C@H](C)[C@@H](CN(C)C)OCCCC[C@H](C)O3)cc1 | / | / | 5[16.7 µM] | / | /
C[C@@H]1CN([C@@H](C)CO)C(=O)c2cccc(NC(=O)c3ccncc3)c2O[C@H]1CN(C)CC1CCCCC1 | / | / | 99*[16.7 µM] | / | /
C[C@@H]1CN([C@@H](C)CO)C(=O)c2cc(NC(=O)C3CC3)ccc2O[C@H]1CN(C)Cc1ccc(Oc2ccccc2)cc1 | / | / | -1[16.7 µM] | / | /
CCCCCCCCCn1c2c(c(=N)c3c1CCC3)CCCC2 | / | 88* | / | / | 0
Cc1ccc(CN2CC(N3CCCC3)CS2(=O)=O)cc1 (stereo not given) | 8 | / | 60* | -5 | 0
COc1ccc(OCCC(=O)OCC(=O)Nc2cccc(S(=O)(=O)N3CCOCC3)c2)cc1 | -2 | -14 | -8 | 1 | 0
COc1cc([N+](=O)[O-])ccc1NC(=O)Nc1cnccn1 | 1 | -1 | 58* | -3 | 0
C[C@@H]1CN([C@@H](C)CO)C(=O)c2cc(C3=CCCCC3)cnc2O[C@@H]1CN(C)C(=O)Cc1ccncc1 | / | / | 12[16.7 µM] | / | /
COc1cccc(CN2CCC2(C)C(=O)Nc2cccc(Oc3ccccc3)c2)c1OC (stereo not given) | 15 | / | 86* | -10 | 0
O=C(C[C@H]1C=C[C@@H](NS(=O)(=O)c2ccc(F)cc2)[C@@H](CO)O1)NCc1ccncn1 | / | / | 2[16.7 µM] | / | /
Cc1ccc(S(=O)(=O)Nc2ccc3c(c2)CC(=O)N([C@H](C)CO)C[C@H](C)[C@H](CN(C)C(=O)Nc2ccccc2)O3)cc1 | / | / | 2[16.7 µM] | / | /
COc1cc(-c2cccc([C@H]3[C@@H]4C=CC[C@@H](C)[C@@H]4C(=O)N3Cc3ccccc3)c2)cc(OC)c1OC | -9 | 6 | 47* | -6 | 0
COc1ccc(CN(C)C[C@H]2OCCCC[C@H](C)Oc3ccc(NS(=O)(=O)c4cn(C)cn4)cc3C(=O)N([C@@H](C)CO)C[C@H]2C)cc1 | / | / | -6[16.7 µM] | / | /
C[C@H](CO)N1C[C@H](C)[C@H](CN(C)S(=O)(=O)c2ccccc2)Oc2ccc(NC(=O)Nc3ccccc3)cc2CC1=O | / | / | 80*[16.7 µM] | / | /
COc1ccc(NC(=O)c2cccc(S(=O)(=O)N3CCN(c4ccccc4)CC3)c2)c(OC)c1 | 14 | -4 | / | 0 | 0
C[C@@H]1CN([C@H](C)CO)C(=O)c2cccc(NS(=O)(=O)c3cccs3)c2O[C@@H]1CN(C)Cc1ccc(Cl)c(Cl)c1 | / | / | 90*[16.7 µM] | / | /
C/C(N)=C(/C#N)C(=O)CSc1nc2ccccc2c(=O)n1Cc1ccc(F)cc1 | 22 | 11 | 67* | -1 | 0
O=C1O[C@@H](c2ccccc2)[C@@H](c2ccccc2)N2[C@@H](c3ccc(O)cc3)[C@]3(C(=O)Nc4ccc(C#CC5(O)CCCCCC5)cc43)[C@@H](C(=O)N3CCCCCCC3)[C@H]12 | / | / | 13[16.7 µM] | / | /
